{"source": "PubChem BioAssay AID624320", "about": "(Broad Institute, 2012)", "biological_target": "Protein disulfide-isomerase A6 (Homo sapiens) (UniProt Q15084)", "sequence (Q15084 whole entry, looked up)": "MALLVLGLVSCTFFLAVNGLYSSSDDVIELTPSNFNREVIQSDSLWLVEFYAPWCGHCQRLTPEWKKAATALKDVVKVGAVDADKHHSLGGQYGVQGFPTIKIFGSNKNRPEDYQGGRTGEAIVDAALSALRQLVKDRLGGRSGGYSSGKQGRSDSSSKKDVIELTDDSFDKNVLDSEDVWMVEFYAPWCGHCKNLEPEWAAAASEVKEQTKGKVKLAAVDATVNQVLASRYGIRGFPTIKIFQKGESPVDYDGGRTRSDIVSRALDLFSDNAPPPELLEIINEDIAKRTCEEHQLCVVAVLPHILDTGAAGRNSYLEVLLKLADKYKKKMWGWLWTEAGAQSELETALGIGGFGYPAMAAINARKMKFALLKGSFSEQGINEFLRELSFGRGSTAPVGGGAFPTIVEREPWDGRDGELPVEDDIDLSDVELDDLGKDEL", "assay": "inhibitors of ERp5 insulin reduction – biochemical, insulin aggregation absorbance, dry powder samples, selectivity assay for PDI inhibitor antithrombotic project, dose response (AID 624320)", "note": "Active and inactive are the calls of the source.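 The calls were made as follows: active = compounds lowering absorbance whose fitted half-effect dose is at most twice the highest valid tested dose; inconclusive = flat fit between 30 and 70% inhibition, or poor fit; inactive = the rest, including opposite-direction activity.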"}
{"molecule": "C[C@H]1CN([C@@H](C)CO)C(=O)c2cccc(NS(C)(=O)=O)c2O[C@H]1CN(C)Cc1ccc(Oc2ccccc2)cc1", "values": [{"measurement": "outcome", "result": "inactive"}]}
